# Screening data deposited in PubChem by National Center for Advancing Translational Sciences (NCATS).
# Hits are enriched below; roughly 2.4% of the tested compounds scored in any of these assays.
# Pol iota inh = qHTS for Inhibitors of Polymerase Iota; 390,000 compounds, 1% hits; Potency, µM (highest dose often 115 µM), for the others: at the top dose activity, negative = inhibition, actives largely listed as inhibitors; DNA polymerase iota (Homo sapiens), Q9UNA4; Pol iota fluorescent replication assay, 10 min
#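 Fluorescent replication assay read twice, at 0 min and 10 min after adding 50 nM (final) substrate. Enzyme (10 nM) and compounds were first incubated 15 min at room temperature; enzyme-free buffer wells were negative controls.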
# WRN helicase inh = qHTS for Inhibitors of WRN Helicase; Bifunctional 3'-5' exonuclease/ATP-dependent helicase WRN (Homo sapiens), Q14191; WRN helicase unwinding, fluorescent forked duplex, kinetic; AID 651768, 2012; Potency, µM (series often up to 114 µM), without a hit: at the top dose activity change, negative = inhibition, most hits filed as inhibitors; 360,000 compounds, 0.46% hits; further: on the % scale 0 is the no-effect control and ±100 the full control effect; nearly all actives have a fitted effect of over 55% in size
#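 WRN at 20 nM final was preincubated with compound for 15 min at room temperature; reaction started with 100 nM forked duplex oligonucleotide carrying fluorophore and quencher plus 2 mM ATP (final). Unwinding followed kinetically by red fluorescence (ex 525/em 598 nm).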
# Pol kappa inh = qHTS for Inhibitors of Polymerase Kappa; purified Pol kappa, fluorescent DNA synthesis assay, 10 min; Potency, µM (series often up to 107 µM), for inactives: at the top dose activity, negative = inhibition, actives largely listed as inhibitors; 400,000 compounds, 0.53% hits; AID 588579, 2011; further: on the % scale 0 is the no-effect control and ±100 the full control effect
#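 Pol kappa 10 nM + cpd, 15 min RT; start w/ substrate 50 nM final; fluorescence kinetic read, 0 and 10 min. Neg ctrl: buffer, no enzyme.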
# Pol eta inh = qHTS for Inhibitors of Polymerase Eta. DNA polymerase eta (Homo sapiens), Q9Y253. recombinant Pol eta, fluorescent DNA replication assay. Potency, µM (series often up to 114 µM), for the others: at the highest dose activity change, negative = inhibition, usual class: inhibitors. 390,000 compounds, 1.2% hits. AID 588591, 2011; further: on the % scale 0 is the no-effect control and ±100 the full control effect
#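 Fluorescent replication assay: 50 nM final substrate added after a 15 min room-temperature compound preincubation with 10 nM enzyme. Signal taken at 0 min and again at 10 min.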
# FEN1 inh = qHTS Assay for the Inhibitors of Human Flap endonuclease 1 (FEN1); P39748; Recombinant FEN1 flap cleavage, fluorescence, 15 min; Potency, µM (top dose mostly 114 µM), for inactives: top-dose activity change, negative = inhibition, hits mostly inhibitors; 390,000 compounds, 0.35% hits; AID 588795, 2011; further: on the % scale 0 is the no-effect control and ±100 the full control effect; nearly all actives have a fitted effect of over 65% in size
# Target sequence (P39748 whole entry, looked up): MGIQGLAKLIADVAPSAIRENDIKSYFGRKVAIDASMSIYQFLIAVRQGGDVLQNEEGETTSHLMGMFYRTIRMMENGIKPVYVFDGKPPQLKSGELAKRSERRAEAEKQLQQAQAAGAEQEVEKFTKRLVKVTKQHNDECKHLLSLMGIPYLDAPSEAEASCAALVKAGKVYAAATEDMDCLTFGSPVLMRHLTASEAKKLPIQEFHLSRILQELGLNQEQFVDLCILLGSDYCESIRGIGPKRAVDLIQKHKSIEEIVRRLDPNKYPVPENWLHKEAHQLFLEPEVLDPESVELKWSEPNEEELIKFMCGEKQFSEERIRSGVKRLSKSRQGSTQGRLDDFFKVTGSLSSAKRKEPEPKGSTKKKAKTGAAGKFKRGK
#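 In this screen, 50 nM flap DNA substrate was added to 10 nM FEN1 pretreated with compound for 15 min at room temperature; cleavage was followed with reads at 0 and 15 min, and Hill fitting gave concentration–response parameters.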
# POLB inh = qHTS Assay for Inhibitors of DNA Polymerase Beta; P06746; Pol beta primer extension/strand displacement, fluorescence kinetic; Potency, µM (doses to about 114 µM), for the others: at the top dose activity change, negative = inhibition, hits mostly inhibitors; 340,000 compounds, 1.3% hits; AID 485314, 2010; further: on the % scale 0 is the no-effect control and ±100 the full control effect
#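 Human Pol beta at 10 nM; strand-displacement substrate 50 nM final. Compound exposure 15 min at room temperature before start, reaction 10 min at room temperature.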
# PGK validate = qHTS for inhibitors of Phosphogylcerate Kinase: Hit Validation Screen | Potency, µM (highest dose often 57.5 µM), for inactives: top-dose activity change, negative = inhibition, usual class: inhibitors | TbPGK coupled GAPDH assay, Kinase-Glo luminescence | 500 compounds, 79% hits | shares compounds with Pol kappa inh; further: on the % scale 0 is the no-effect control and ±100 the full control effect; nearly all actives have a fitted effect of over 65% in size
# Pol iota confirm = qHTS for Inhibitors of Polymerase Iota: Confirmatory Assay for Cherry-picked Compounds | shares compounds with Pol kappa inh | Pol iota primer extension, TAMRA/BHQ fluorescence | Potency, µM, actives largely listed as inhibitors | 1,500 compounds, 77% hits | AID 720496, 2013
# Numbers without * were called inactive; ? = inconclusive; . = no result shown; [ ] = dose if it differs, or a comment. The call rests on the fitted dose curve; in most records, active means well fitted curve in the direction sought with a large enough effect; inconclusive means small, poorly fitted or top-dose-only effect, or another doubt; inactive means no such curve, though single readings can be large; an effect the other way counts as inactive or inconclusive. Potency means the concentration at half of the fitted maximal effect.
SMILES,Pol iota inh,WRN helicase inh,Pol kappa inh,Pol eta inh,FEN1 inh,POLB inh,PGK validate,others
COCCNC(=O)/C(C#N)=C/c1ccc(O)cc1,20%,-9%,4%,-4%,20%,1%,16µM*,
CN(C)c1ccc(Nc2nc(N)c3ccccc3n2)cc1,6%,-7%[57.1 µM],-28%,-8%,-6%,-3%,13µM*,
COc1cccc(C2C3=C(N=c4s/c(=C\c5ccc(O)cc5)c(=O)n42)c2ccccc2CC3)c1OC (stereo unspecified),4%,1%,-8%,-15%,-1%,6%,.,
O=C(O)CCCCN1C(=O)/C(=C\c2ccc(OCc3ccccc3)c(OCc3ccccc3)c2)SC1=S,?,-8%[11.6 µM],?,20µM*,0%,45µM*,.,Pol iota confirm=42*
NNc1nc2c(Cl)c(Cl)ccc2s1,14µM*,?,?,?,?,?,?,Pol iota confirm=67*
Cc1nc(SC(C)C(=O)Nc2cccc(C(F)(F)F)c2)c2c(C)c(C(=O)O)sc2n1 (stereo unspecified),7%,?,?,?,?,?,.,Pol iota confirm=34*
CCOC(=O)c1cc(-c2ccc(OC)cc2)nn1-c1ccccc1C(=O)O,-27%,-16%,-13%,-3%,17%,3.2µM*,?,
Cc1cc(C)c(NC(=O)Cn2nnc(S(=O)(=O)c3ccc(C)c(C)c3)c2N)c(C)c1,79µM*,.,?,-29%,?,10µM*,.,Pol iota confirm=?
O=S(=O)(Nc1cccnc1)c1cccc2ccccc12,-17%,.,3%,.,13%,.,.,
COC(=O)/C=C\c1cc(O)ccc1O,.,.,-11%[19.4 µM],.,.,.,.,
O=C(/C=C/c1ccc(O)c(O)c1)OC1C(O)CC(OC(=O)/C=C/c2ccc(O)c(O)c2)(C(=O)O)CC1O (stereo unspecified),5µM*,-3%,?,?,-2%,1.4µM*,.,Pol iota confirm=24*
CC(=O)N1CCc2c(sc3c2c(=O)n(CCc2ccccc2)c(=O)n3Cc2ccc(F)cc2)C1,-2%,.,-7%,-18%,-1%,3%,.,
COc1ccc(C(C[N+](=O)[O-])c2c(C)[nH]n(-c3ccccc3)c2=O)cc1 (stereo unspecified),1.6µM*,?,-10%,-13%,?,-2%,.,Pol iota confirm=67*
O=C1c2ccccc2-c2nnc(-c3ccccc3)cc21,?,-3%,5%,-5%,-6%,26%,12µM*,
COc1ccc(N2Cc3cccc(C(=O)N4CCOCC4)c3C2=O)cc1,17%,10%,4%,-8%,9%,3%,.,
COc1cc(N=Nc2c(O)c3ccccc3[nH]c2=O)c(OC)cc1N=Nc1ccccc1,-4%,0%,-3%,-19%,9%,?,.,
Cc1nc2ccn(Cc3ccco3)c(=O)c2cc1C(=O)NCc1ccc(Cl)cc1,7%,.,13%,7%,13%,4%,.,
CCc1oc(C(=O)O)cc1CN(CC)CC,-12%,-8%,-5%,4%,-7%,1%,.,
CSCC[C@H](NC(=O)[C@H](CO)NC(=O)[C@H](Cc1ccc(O)cc1)NC(=O)[C@@H](N)CO)C(=O)N[C@@H](CCC(=O)O)C(=O)N[C@@H](Cc1cnc[nH]1)C(=O)N[C@@H](Cc1ccccc1)C(=O)N[C@@H](CCCNC(=N)N)C(=O)N[C@@H](Cc1c[nH]c2ccccc12)C(=O)NCC(=O)N[C@@H](CCCCN)C(=O)N1CCC[C@H]1C(=O)N[C@H](C(=O)NCC(=O)N[C@@H](CCCCN)C(=O)N[C@@H](CCCCN)C(=O)N[C@@H](CCCNC(=N)N)C(=O)N[C@@H](CCCNC(=N)N)C(=O)N1CCC[C@H]1C(=O)N[C@H](C(=O)N[C@@H](CCCCN)C(=O)N[C@H](C(=O)N[C@@H](Cc1ccc(O)cc1)C(=O)N1CCC[C@H]1C(=O)N[C@@H](CC(N)=O)C(=O)NCC(=O)N[C@@H](C)C(=O)N[C@@H](CCC(=O)O)C(=O)N[C@@H](CC(=O)O)C(=O)N[C@@H](CCC(=O)O)C(=O)N[C@@H](CO)C(=O)N[C@@H](C)C(=O)N[C@@H](CCC(=O)O)C(=O)N[C@@H](C)C(=O)N[C@@H](Cc1ccccc1)C(=O)N1CCC[C@H]1C(=O)N[C@@H](CC(C)C)C(=O)N[C@@H](CCC(=O)O)C(=O)N[C@@H](Cc1ccccc1)C(=O)O)C(C)C)C(C)C)C(C)C,.,.,-11%[12 µM],.,.,.,.,
O=C(CSc1ccc2nnc(-c3cccnc3)n2n1)NCc1ccco1,-13%,-9%,-10%,-2%,18%,0%,.,
COc1ccc(/C=N\NC(=O)c2c(C)nc3ccc(Br)cn23)cc1,?,-3%,-33%,?,2%,?,.,Pol iota confirm=?
C/C=C\C=C/C(=O)Nc1cccc(C2=NOC3(C2)C[C@H](C(N)=O)N(C(=O)c2ccc(OC)cc2)C3)c1 (stereo partly specified),25µM*,-19%[11.6 µM],?,20µM*,5%,-1%,.,Pol iota confirm=?
COc1ccc(Cn2c(O)c(C=Nc3ccc(OC)cc3)c3ccccc3c2=O)cc1,14%,-13%,-20%,-7%,-8%,35%,.,
O=C(O)c1cccc(N/N=C/c2ccc(F)c(F)c2)c1,110%,-2%,-3%,-3%,9%,-24%,.,
O=C(NCCc1ccccc1)c1ccc(Cn2c(=O)c3cccn3c3cccnc32)cc1,2%,.,-3%,-4%,-3%,12%,.,
SMILES,Pol iota inh,WRN helicase inh,Pol kappa inh,Pol eta inh,FEN1 inh,POLB inh,PGK validate,others
COc1ccc(NC(=O)c2ccco2)cc1NC(=O)C(C)(C)Oc1ccc(Cl)cc1,?,.,-10%,-22%,-9%,-8%,.,
Nc1cc(N)[nH]c(=S)n1,?,.,-7%,.,?,.,.,
COc1ccc(N/C=C2\CCc3ccccc3C2=O)cc1,9%,-12%,-7%,-15%,-19%,20%,16µM*,
Cc1ccc(S(=O)(=O)C(CNC(=O)COc2ccccc2)c2cccs2)cc1 (stereo unspecified),1%,.,-7%[60.1 µM],-14%,-10%,13µM*,?,
O=C(CNC(=O)c1ccc(S(=O)(=O)N2CCCCC2)cc1)N/N=C/c1ccco1,?,-21%[11.6 µM],-9%,-4%,-8%,3%,.,Pol iota confirm=12*
Cc1csc2nc3cc(C(N)=O)ccc3c(=O)n12,18%,1%,12%,-13%,-4%,1%,.,
COc1ccc(Br)cc1CNC(=O)CN1C(=O)c2cccnc2Oc2ccc(C)cc21,?,.,-16%,?,-12%,33%,.,Pol iota confirm=?
O=C(COc1ccc(Cl)cc1Cl)Nc1ccccn1,-13%[58.9 µM],4%,-6%,1%,-2%,2%,18µM*,
COc1cc2c(cc1OC)n(Cc1cccc(C(F)(F)F)c1)c(=O)n1nc(-c3ccccc3)nc21,-13%,.,-12%,-8%,-2%,1%,.,
COc1ccc(C(=O)O/N=C(\N)c2ccccc2)cc1,51%,-5%,-3%,-16%,2%,3%,8.2µM*,
COc1ccc(C2/C=C\CN(S(=O)(=O)CC34CCC(CC3=O)C4(C)C)CC(=O)N2Cc2ccc(F)cc2)cc1 (stereo unspecified),2%,.,8%,.,5%,.,.,
Cc1cc2c(cc1S(=O)(=O)Nc1cccc(Cl)c1C)OCCN2C,-15%,.,-5%,0%,26%,-2%,.,
Cc1nc2cc(-c3ccccc3)sc2c(=O)n1N,38%,-30%,-5%,4%,-17%,11%,8.2µM*,
